Sampled rows, rich in hits. Any-hit rate of the full collection: about 7.3%.
NPC1 promoter act – activates the NPC1 promoter | Huh7 NPC1 promoter luciferase reporter, 24 h | Potency, µM (highest dose often 9.22 µM), hits mostly activators | actives 2.4% (n = 320,000) | AID 485313; note: nearly all actives have a fitted effect of over 60% in size
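Compounds in DMSO were transferred onto Huh7 NPC1-luciferase reporter cells pre-incubated 2 h; after 24 h at 37 °C, Amplite reagent was dispensed and luminescence recorded 10 min later.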
FLuc counter – inhibits or activates purified firefly luciferase, miR-21 counter-screen | purified FLuc, Km substrates, luminescence inhibition | Potency, µM (top dose mostly 57.5 µM), most hits filed as inhibitors | actives 6.9% (n = 360,000) | AID 588342; note: nearly all actives have a fitted effect of over 55% in size
Target sequence (P08659 whole entry, looked up): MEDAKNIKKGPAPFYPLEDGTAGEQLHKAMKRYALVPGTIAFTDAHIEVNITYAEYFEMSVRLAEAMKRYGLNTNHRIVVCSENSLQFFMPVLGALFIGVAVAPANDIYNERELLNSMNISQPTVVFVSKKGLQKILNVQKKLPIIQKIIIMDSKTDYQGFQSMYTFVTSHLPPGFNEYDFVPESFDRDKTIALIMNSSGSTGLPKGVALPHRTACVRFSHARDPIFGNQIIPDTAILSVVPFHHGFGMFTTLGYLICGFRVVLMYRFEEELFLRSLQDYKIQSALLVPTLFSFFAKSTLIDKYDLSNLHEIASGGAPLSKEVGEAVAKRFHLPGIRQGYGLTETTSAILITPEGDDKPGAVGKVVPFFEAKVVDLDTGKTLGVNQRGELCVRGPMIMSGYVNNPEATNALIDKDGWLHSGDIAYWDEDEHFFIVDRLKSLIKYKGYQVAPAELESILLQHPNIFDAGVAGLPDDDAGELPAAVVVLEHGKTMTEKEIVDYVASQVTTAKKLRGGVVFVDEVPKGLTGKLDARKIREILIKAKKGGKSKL
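Purified P. pyralis luciferase, 10 nM final, with Km-level 10 uM D-luciferin and 10 uM ATP in 50 mM Tris acetate pH 7.5, 10 mM Mg acetate, 0.01% Tween-20, 0.05% BSA; 6-point qHTS titration about 60 µM downward; luminescence read.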
ELG1 genotoxic – inducers of genotoxicity in HEK293T ELG1-luciferase cells; HEK293T ELG1-luciferase reporter, luminescence, 16 h; Potency, µM (highest dose often 46 µM), hits mostly activators; actives 1.3% (n = 330,000); AID 504466; note: nearly all actives have a fitted effect of over 60% in size
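Luminescence read-out: rising ELG1-luciferase signal, reflecting elevated ELG1 protein under genetic stress, flags genotoxic compounds. Cells were treated for 16 hr at 37 °C before ONE-Glo detection.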
SMN2 splice enh – SMN2 splice variant enhancement; HEK293 SMN2-luciferase splicing reporter, luminescence, 30-36 h; Potency, µM (doses to about 46.1 µM), most hits filed as activators; actives 2.8% (n = 210,000); note: nearly all actives have a fitted effect of over 55% in size
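HEK293 cells carry an SMN2 […]–luciferase reporter in which exon 7 inclusion puts luciferase in frame. Cells were plated 10-12 h before compound addition, then incubated 30-36 h at 37C. ONE-Glo luminescence was read; sodium butyrate at 4.5 mM final served as control.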
Rab9 promoter act – activates the Rab9 promoter; Huh7 Rab9 promoter-luciferase reporter, luminescence, 24 h; Potency, µM (top dose mostly 9.22 µM), most hits filed as activators; actives 2.8% (n = 320,000); AID 485297; note: nearly all actives have a fitted effect of over 60% in size
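Promoter activation is measured as luciferase luminescence in Huh7 cells stably transfected with a Rab9 promoter–luciferase construct, following 24 h compound exposure at 37 °C and 10 min reagent incubation at ambient temperature.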
KinaseGlo FLuc – Kinase-Glo luciferase inhibition (counter-screen); Q27757; Kinase-Glo luciferase, ATP luminescence, 8 min; Potency, µM (top dose mostly 38.3 µM), most hits filed as inhibitors; actives 0.28% (n = 200,000); AID 1379; note: nearly all actives have a fitted effect of over 60% in size
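Light output from Kinase-Glo luciferase with luciferin and 10 uM ATP in 50 mM imidazole pH 7.2, KCl, MgCl2, Tween 20, BSA; compound pin-delivered, 8-min ambient incubation, then luminescence read.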
Of the large screens only hits and unclear results are named; the others gave an inactive call. Calls come from the whole dose curve; as a rule, active = well fitted curve in the direction sought with a large enough effect; inconclusive = small, poorly fitted or top-dose-only effect, or another doubt; inactive = no such curve, though single readings can be large; an effect the other way counts as inactive or inconclusive.

CC(=O)Nc1ccc(SC[C@H](CC(C)C)N2CCN(CC(C)C)CCC2=O)cc1	none (no result: SMN2 splice enh, KinaseGlo FLuc)
CCOC(=O)c1ccc(-c2ccc(CO)o2)cc1	NPC1 promoter act 1.1µM, FLuc counter 11µM, ELG1 genotoxic inconclusive, SMN2 splice enh 7.9µM, Rab9 promoter act 1.6µM
O=C(Nc1ccccc1)C1C2CCCCC21 (configuration not stated)	FLuc counter inconclusive (no result: SMN2 splice enh, KinaseGlo FLuc)
Cc1ccc(Nc2nc(Oc3ccc(OCc4ccccc4)nn3)nc(N3CCOCC3)n2)cc1	SMN2 splice enh inconclusive
Cc1ccn2cc(-c3cccc(NC(=O)c4cccs4)c3)nc2c1	FLuc counter 2.39µM, SMN2 splice enh inconclusive, Rab9 promoter act inconclusive
CCN(CC)c1ccc(/C=N/NC(=O)c2c[nH]c3ccccc23)cc1	FLuc counter 11µM
O=c1c(=Nc2ccccc2O)c(=O)c2ccccc12	NPC1 promoter act inconclusive, ELG1 genotoxic inconclusive, SMN2 splice enh 11.2µM, Rab9 promoter act 3.55µM
O=C(NCC1CCCO1)c1ccccc1-c1nc(-c2ccc(F)cc2)no1 (configuration not stated)	FLuc counter inconclusive
O=C(Nc1ccc2c(c1)CCC2)Nc1ccc2c(c1)OCO2	NPC1 promoter act 3.5µM, FLuc counter inconclusive, ELG1 genotoxic inconclusive, SMN2 splice enh 13µM, Rab9 promoter act 2.2µM
O=C(Nc1ccccc1N1CCOCC1)c1cccc(Oc2ccccc2)c1	FLuc counter 21.3µM (no result: SMN2 splice enh, KinaseGlo FLuc)
CCS(=O)(=O)N1CCCC(c2nc(-c3cccc(OC)c3)no2)C1 (configuration not stated)	FLuc counter inconclusive, ELG1 genotoxic 15µM, SMN2 splice enh inconclusive, Rab9 promoter act inconclusive
COc1cc(OC)c(OC)cc1/C=C1\Oc2cc(OCC(=O)N3Cc4ccccc4C[C@H]3C(=O)O)ccc2C1=O	FLuc counter inconclusive (no result: SMN2 splice enh, KinaseGlo FLuc)
Cc1ccc(NC(=O)n2ncc3c(C)cccc32)cc1F	NPC1 promoter act inconclusive, FLuc counter 1.51µM, ELG1 genotoxic inconclusive, Rab9 promoter act 0.794µM (no result: SMN2 splice enh, KinaseGlo FLuc)
COc1ccc(Nc2nc(N)nc(CSc3nnc(N)s3)n2)cc1	NPC1 promoter act inconclusive, FLuc counter inconclusive, ELG1 genotoxic inconclusive, Rab9 promoter act inconclusive
CCOc1ccccc1NC(=O)CN1C(=O)COc2ccc(S(=O)(=O)N3CCCCCC3)cc21	none (no result: NPC1 promoter act, ELG1 genotoxic, SMN2 splice enh, Rab9 promoter act, KinaseGlo FLuc)
O=C(/C=C/c1ccc(Br)cc1)NC(=O)c1ccccc1O	NPC1 promoter act 3.5µM, FLuc counter 0.38µM, ELG1 genotoxic inconclusive, SMN2 splice enh 22µM, Rab9 promoter act 1.8µM
COc1ccc(C(=O)CSc2ncnc3nc[nH]c23)cc1	FLuc counter inconclusive (no result: SMN2 splice enh, KinaseGlo FLuc)
Oc1ccc(/C=N/NC(=S)NC2CC3CCC2C3)cc1 (configuration not stated)	NPC1 promoter act 3.2µM, FLuc counter inconclusive, ELG1 genotoxic inconclusive, Rab9 promoter act inconclusive (no result: SMN2 splice enh, KinaseGlo FLuc)
Cc1ccc(CNC(=O)CCCN2C(=O)COc3ccc(C)cc32)cc1	none (no result: NPC1 promoter act, ELG1 genotoxic, SMN2 splice enh, Rab9 promoter act, KinaseGlo FLuc)
COc1ccc(NC(=O)C2CCCN(c3nnc(C)c4c(C)n(-c5ccccc5)nc34)C2)cc1Cl (configuration not stated)	none (no result: NPC1 promoter act, ELG1 genotoxic, SMN2 splice enh, Rab9 promoter act, KinaseGlo FLuc)
Nc1nc(CC(=O)O)cs1	none (no result: NPC1 promoter act, FLuc counter, ELG1 genotoxic, Rab9 promoter act, KinaseGlo FLuc)
O=C(Nc1nc2ccc(Cl)cc2s1)c1ccco1	NPC1 promoter act 0.63µM, FLuc counter 1.7µM, ELG1 genotoxic inconclusive, SMN2 splice enh 3.2µM, Rab9 promoter act 1.3µM
NC(=O)COc1ccc2oc(-c3ccccc3)cc(=O)c2c1	NPC1 promoter act inconclusive, FLuc counter 12µM, ELG1 genotoxic inconclusive, Rab9 promoter act inconclusive
O=C(O)c1ccccc1Nc1ccccc1	none
COc1ccccc1N1CCN(S(=O)(=O)c2c(C)sc3ncn(CC(=O)Nc4ccc(C(C)C)cc4)c(=O)c23)CC1	none (no result: NPC1 promoter act, ELG1 genotoxic, Rab9 promoter act, KinaseGlo FLuc)
Cc1ccc2[nH]c(C(=O)Nc3ccccc3)cc2c1	FLuc counter 2.1µM (no result: NPC1 promoter act, ELG1 genotoxic, SMN2 splice enh, Rab9 promoter act, KinaseGlo FLuc)
CCOC(=O)c1c(C)[nH]c(CCC(=O)NC(C)c2ccccc2)c1C (configuration not stated)	none (no result: NPC1 promoter act, ELG1 genotoxic, SMN2 splice enh, Rab9 promoter act, KinaseGlo FLuc)
Cc1ccc(Nc2nnc(SCC(=O)Nc3ccccc3[N+](=O)[O-])s2)cc1	FLuc counter inconclusive
CN(C)c1ccc(NC(=O)c2ccc3nsnc3c2)cc1	NPC1 promoter act inconclusive, FLuc counter 5.4µM, ELG1 genotoxic 2.6µM, SMN2 splice enh 22µM, Rab9 promoter act 3.2µM
COCC(=O)N(C)c1nnc(-c2ccccn2)s1	FLuc counter inconclusive, ELG1 genotoxic 20.6µM, SMN2 splice enh 20µM
Cc1ccc(Nc2n[nH]c(C)c2[N+](=O)[O-])cc1	NPC1 promoter act 2.82µM, FLuc counter 19µM, SMN2 splice enh 17.8µM, Rab9 promoter act 3.55µM
N=C1CCC[C@@H]1C(=S)SCCC(N)=O	none (no result: NPC1 promoter act, FLuc counter, ELG1 genotoxic, Rab9 promoter act)

Bioassay records deposited in PubChem BioAssay by National Center for Advancing Translational Sciences (NCATS).
